In paper PMC4336329 (PLoS ONE, 2015):
In all, about 310,000 compounds went through this assay and about 2,200 (0.71%) showed an effect of 50% or more. The effect is printed as a negative number. The entries come from a sample that favours strong results as a whole.

The compounds below were run against human ether-à-go-go-related gene (hERG) potassium channel (human, UniProt Q12809) (assay: primary screen, population patch clamp on CHO cells stably expressing hERG; higher = less effect of the substance).
Description: Briefly, Chinese hamster ovary (CHO) cells stably expressing the hERG channel were dislodged from tissue culture flasks and dispensed into PPC plates. […] During the recording, background leak currents were estimated by a 100 ms step to -80 mV from an initial holding potential of -70 mV and subtracted from the subsequent current measurement. The campaign was conducted in two phases using slight differences in recording protocol. In the first phase, the initial voltage pulse used a 100 ms step to -30 mV from a holding potential of -70 mV, a 2 s conditioning step to +25 mV, and a 2 s test step to -30 mV. During the second phase of the screen, the potential during the conditioning step was raised to +45 mV. In both phases of the campaign, a secondary voltage pulse was applied using the same parameters as the second phase initial pulse. The initial and secondary pulses were applied in the absence of compound, and upon application of 1 μM and 10 μM test concentrations. Small molecule effects on hERG current density were quantified by […].

Sequence of human ether-à-go-go-related gene (hERG) potassium channel (Q12809 whole entry, looked up): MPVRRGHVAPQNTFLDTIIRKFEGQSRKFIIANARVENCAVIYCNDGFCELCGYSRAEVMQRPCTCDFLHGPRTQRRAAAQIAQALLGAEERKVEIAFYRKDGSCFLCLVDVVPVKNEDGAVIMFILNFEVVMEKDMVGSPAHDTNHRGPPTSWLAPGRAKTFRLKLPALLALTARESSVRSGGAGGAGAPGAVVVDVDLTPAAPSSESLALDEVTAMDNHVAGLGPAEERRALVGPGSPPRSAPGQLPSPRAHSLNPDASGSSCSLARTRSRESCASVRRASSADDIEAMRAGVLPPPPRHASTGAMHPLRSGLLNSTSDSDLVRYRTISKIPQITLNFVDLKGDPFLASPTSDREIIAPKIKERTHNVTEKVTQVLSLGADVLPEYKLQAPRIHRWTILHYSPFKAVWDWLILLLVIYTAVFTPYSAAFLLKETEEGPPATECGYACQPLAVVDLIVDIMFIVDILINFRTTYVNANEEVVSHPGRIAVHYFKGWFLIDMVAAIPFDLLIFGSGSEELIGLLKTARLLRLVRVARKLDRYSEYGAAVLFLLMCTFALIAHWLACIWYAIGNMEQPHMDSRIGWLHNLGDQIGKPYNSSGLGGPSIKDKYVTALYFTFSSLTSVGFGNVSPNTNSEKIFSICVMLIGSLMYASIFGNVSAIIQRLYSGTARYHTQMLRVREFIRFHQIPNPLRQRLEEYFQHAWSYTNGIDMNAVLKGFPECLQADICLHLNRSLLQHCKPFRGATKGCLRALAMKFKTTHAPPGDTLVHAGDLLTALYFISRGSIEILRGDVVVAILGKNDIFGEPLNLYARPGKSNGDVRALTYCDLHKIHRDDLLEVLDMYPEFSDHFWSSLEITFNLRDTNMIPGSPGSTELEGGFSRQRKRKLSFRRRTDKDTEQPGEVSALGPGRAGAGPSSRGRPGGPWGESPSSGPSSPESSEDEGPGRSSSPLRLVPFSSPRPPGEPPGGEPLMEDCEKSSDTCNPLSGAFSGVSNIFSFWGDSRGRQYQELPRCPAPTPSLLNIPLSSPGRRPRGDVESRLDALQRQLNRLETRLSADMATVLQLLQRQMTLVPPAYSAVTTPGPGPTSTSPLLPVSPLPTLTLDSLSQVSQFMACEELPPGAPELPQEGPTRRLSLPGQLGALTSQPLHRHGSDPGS

Row | Compound | hERG current change (%, negative = inhibition) at 1uM [%]
1 | CCNC(=O)NC(=O)C(C)N1C(=O)NC(c2ccccc2)(c2ccccc2)C1=O (stereo not shown) | -2.55
2 | Cc1ccc(S(=O)(=O)c2cc3c(=O)n4ccccc4nc3n(Cc3ccco3)c2=N)cc1 | -0.218
3 | Br.CCCCn1c(=N)n(CC(=O)c2ccc(OC)cc2)c2ccccc21 | -62.2
4 | COCCCNS(=O)(=O)c1ccc2c(c1)OCCO2 | 5.7
5 | COc1ccc(/C=N/Nc2nc(N3CCCC3)nc(N3CCCC3)n2)cc1O | 7.51
6 | COc1cccc(C(=O)C2CCCN(Cc3cccn3-c3cccnc3)C2)c1 (stereo not shown) | -6.89
7 | CCOC(=O)C1(CCOc2ccccc2)CCN(Cc2ccc(OCCO)cc2)CC1 | -85.1
8 | COc1ccc(CCC(=O)Nc2nc3ccccc3[nH]2)cc1 | 5.78
9 | COc1ccccc1Nc1nc(N)nc(CN2CCN(c3ccccc3F)CC2)n1 | -9.68
10 | N#Cc1c(NC(=O)CSc2nc3ccccc3s2)sc2c1CCCC2 | 9.38
11 | N=c1c2c(-c3ccccc3)c(-c3ccccc3)oc2ncn1CCN1CCOCC1 | -63.5
12 | NC(=O)CC(NC(=O)Cc1cccc2ccccc12)c1ccc(NCCCN2CCCC2=O)c([N+](=O)[O-])c1 (stereo not shown) | 8.49
13 | O=C(Nc1ccnn1C1CCN(Cc2ccc(CO)o2)CC1)c1ccccc1Cl | 6.94
14 | CC1CN(S(=O)(=O)c2cccc(C(=O)Nc3ccc4c(c3)CCC4)c2)CC(C)O1 (stereo not shown) | 1.39
15 | c1ccc2c(N3CCCCC3)nc(N3CCOCC3)nc2c1 | -7.24
16 | CCn1cc(CN2CCC(n3nccc3NC(=O)c3ccccc3OC)CC2)cn1 | -53.5
17 | COc1ccc(C2CC(c3ccccc3)=NN2C(=O)c2ccc(Cl)c([N+](=O)[O-])c2)cc1 (stereo not shown) | 9.38
18 | Cc1ccc(S(=O)(=O)NCCC(=O)NC(C)CCc2ccccc2)cc1 (stereo not shown) | -10.7
19 | N#CNC(N)=Nc1cccc(Cl)c1 | 16.4
20 | Cc1ccc(CSCCNS(C)(=O)=O)cc1 | 10.9
21 | CCN1C(=C(C#N)C#N)C=Cc2cc(C)ccc21 | 14.9
22 | CC(C)CC(=O)C1CCCN(C(=O)c2ccc3oc(Cc4ccccc4)nc3c2)C1 (stereo not shown) | 11.9

Row | Compound | hERG current change (%, negative = inhibition) at 1uM [%]
23 | N=c1c(C(=O)NCc2ccc(F)cc2)cc2c(=O)n3ccccc3nc2n1CC1CCCO1 (stereo not shown) | -85.3
24 | COc1ccc(NC(=O)CSc2nc3ccccc3c(=O)n2CCCO)cn1 | -26.1
25 | CCOc1ccc(CN2CCN(C3CCSCC3)CC2CCO)cc1 (stereo not shown) | -76.2
26 | COc1cc2c(cc1OC)CN(C(=O)COc1ccccc1[N+](=O)[O-])CC2 | 9.5
27 | Cc1ccc(Cl)cc1NC(=O)C1CCCN(S(C)(=O)=O)C1 (stereo not shown) | 7.81
28 | CNc1nc(SC)nc2ccccc12 | 16.4
29 | Cc1sc2ncnc(NC3CCN(Cc4ccccc4)CC3)c2c1C | -56.9
30 | Cc1cc(C)c(CN2CCC(n3nccc3NC(=O)c3ccccc3Cl)CC2)cc1C | 1.2
31 | O=C(NCc1ccco1)C1CCN(S(=O)(=O)c2ccccc2C(F)(F)F)CC1 | 12.6
32 | O=C(CSc1nnc(-c2ccco2)o1)N1c2ccccc2CCc2ccccc21 | 9.21
33 | N=c1c(C(=O)NCc2ccco2)cc2c(=O)n3ccccc3nc2n1CC1CCCO1 (stereo not shown) | -84.3
34 | O=C(CNC(=O)/C(=C\c1ccccc1)NC(=O)c1ccc(Br)cc1)OCc1ccccc1 | -68.1
35 | Cc1ccc(S(=O)(=O)NCC2COc3ccccc3O2)cc1 (stereo not shown) | 6.71
36 | COCc1cc(CN2CCN(CCc3ccccc3)C(CCO)C2)ccc1OC (stereo not shown) | -32.3
37 | Cc1nc(CCl)cc(=O)[nH]1 | 4.26
38 | Nc1c([N+](=O)[O-])c(=O)sc2ccccc12 | 2.09
39 | O=c1[nH]c(=O)n(CCc2ccc(F)cc2)c(O)c1/C=N/N1CCCCC1 | 11.7
40 | CCOC(=O)C1(CCOc2ccccc2)CCN(C(=O)c2cncs2)CC1 | -27.4
41 | CN1CCN(c2ccccc2NC(=O)c2ccc(-c3cccc([N+](=O)[O-])c3)o2)CC1 | -0.213
42 | O=C1c2ccccc2C(=O)N1CSc1ncccn1 | 1.65
43 | CCC(=O)Nc1ccc(N2CCN(CC)CC2)c(Cl)c1 | 8.56
44 | COc1ccc2nc(C)cc(N3CCN(c4ccccc4)CC3)c2c1 | -29

Row | Compound | hERG current change (%, negative = inhibition) at 1uM [%]
45 | CCN(CC)C(=O)CN(c1cccc(OC)c1)S(=O)(=O)c1ccc(C)cc1 | 13.2
46 | CC1CN(S(=O)(=O)c2cccc(C(=O)NCC3COc4ccccc4O3)c2)CC(C)O1 (stereo not shown) | 0.895
47 | Cc1onc(-c2ccccc2Cl)c1C(=O)N1CCN(c2ccccc2)CC1 | 1.1
48 | COc1ccc(/C=C(\NC(=O)c2ccc(C)cc2)C(=O)NCCCn2ccnc2)cc1OC | 12.1
49 | CCN(CC)S(=O)(=O)c1cc(C)ccc1NC(=S)Nc1cccnc1 | 3.41
50 | CN(Cc1ccccn1)C(=O)C1CCC(=O)N(Cc2cccc(F)c2)C1 (stereo not shown) | 8.55
51 | Cc1cccn2c(=O)nc(SCC(=O)N3CCC(C)CC3)nc12 | 2.05
52 | O=C(CN1CCCC1)Nc1ccc(Cl)cc1C(=O)c1ccccc1.O=C(O)C(=O)O | 0.588
53 | Cc1cc(OCCN2CCCCCC2)ccc1[N+](=O)[O-].O=C(O)C(=O)O | -12.8
54 | CN(Cc1cccc2cnccc12)C(=O)c1cc(COc2ccc(F)cc2Cl)on1 | 19.5
55 | CN(Cc1ccc(OC(F)F)cc1)C(=O)c1ccc(S(=O)(=O)N(C)c2ccccc2)cc1 | -19.2
56 | Br.CCCCn1c(=N)n(CCOc2ccc(C)cc2)c2ccccc21 | -59.6
57 | O=C(c1cccc(C(F)(F)F)c1)C1CCCN(Cc2ccccc2O)C1 (stereo not shown) | 13.2
58 | Fc1ccccc1N1CCN(CCCc2ccccc2)CC1 | -18.4
59 | Cc1nc2ccccc2c(=O)n1NC(=O)/C=C/c1ccccc1Cl | -51.1
60 | CCOC(=O)CSc1ncnc2c(C(=O)OCC)c3n(c12)CCC3 | -10.4
61 | Cc1cc(F)ccc1S(=O)(=O)Nc1ccc(O)c(Sc2ncn[nH]2)c1 | 20.6
62 | CC1CCCCN1C(=O)c1ccc(COc2ccc([N+](=O)[O-])cc2)o1 (stereo not shown) | -18.9
63 | CCOC(=O)c1cc2c(=O)n3cccc(C)c3nc2n(CCOC)c1=NC(C)=O | 8.92
64 | Cc1ccc(CNC(=O)CCS(=O)(=O)c2ccc3c(c2)CC(C)N3C(=O)C2CC2)cc1 (stereo not shown) | 0.306
65 | O=C(c1ccc(-n2cccc2)cc1)N1CCN(Cc2ccccc2)CC1 | -59.9
66 | O=C(O)C(=O)O.c1ccc(-c2ccccc2OCCN2CCCCC2)cc1 | -4.98

Row | Compound | hERG current change (%, negative = inhibition) at 1uM [%]
67 | Nc1nc(CN2CCN(Cc3ccccc3)CC2)nc(Nc2ccccc2)n1 | -56.3
68 | Cc1nc2ccccc2c(=O)n1NC(=O)Cc1ccc(Br)cc1 | 5.31
69 | c1ccc2c(Nc3ccc4c(c3)OCCO4)c3c(nc2c1)CCCC3 | -83.5
70 | COc1ccc(Cl)cc1NC(=O)NN1CCN(C)CC1 | -7.68
71 | Cc1cccc(NC(=O)C2CCN(S(=O)(=O)c3cccs3)CC2)n1 | 2.08
72 | Cc1ncc(CN2CCCC(C(=O)c3sccc3C)C2)s1 (stereo not shown) | 12.5
73 | CCOc1ccc(C(=O)NCC(C)NC(=O)c2ccc(OCC)cc2)cc1 (stereo not shown) | 22.5
74 | Cc1nn2c(-c3ccccc3)ccnc2c1-c1ccccc1 | 7.57
75 | CCOC(=O)C1(CCc2ccccc2)CCN(Cc2c(O)cccc2OC)CC1 | -28.7
76 | C(=NCCCN1CCOCC1)c1ccc2c(c1)OCO2 | 16.1
77 | CC1CC(C)CN(c2cc(=O)n(Cc3ccc(F)cc3)c(=O)[nH]2)C1 (stereo not shown) | 17.9
78 | COc1ccc(CNCCc2ccc(Cl)cc2Cl)cc1 | 13.2
79 | CCOc1ccc(C(=O)Nc2ccccc2N2CCN(C(=O)c3ccccc3)CC2)cc1[N+](=O)[O-] | -84
80 | Cc1cccc(-n2c(SCC(=O)N(C)C3CCS(=O)(=O)C3)nc3ccccc3c2=O)c1C (stereo not shown) | 13.9
81 | OCCCC1CCCCN1Cc1nc(Cc2ccccc2Cl)no1 (stereo not shown) | -65.5
82 | CCN(CC)C(=O)C1CCN(S(=O)(=O)c2ccc3oc4ccccc4c3c2)CC1 | 16.7
83 | Cn1c(CNC(=O)Nc2ccccc2Cl)nnc1SCc1ccccc1 | 2.3
84 | CCc1ccc(CN2CCC(n3nccc3NC(=O)c3ccc4c(c3)OCO4)CC2)cc1 | -58.4
85 | CCOC(=O)c1cnc(-n2nc(C)cc2C)nc1NNc1nc(-c2ccccc2)cc(-c2ccccc2)n1 | -1.53
